SMN2 splice enh – qHTS Assay for Enhancers of SMN2 Splice Variant Expression. HEK293 SMN2-luciferase splicing reporter, luminescence, 30-36 h. Potency, µM (highest dose often 46.1 µM), usual class: activators. hit rate 2.8% among 210,000; also: nearly all actives have a fitted effect of over 55% in size
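HEK293 cells carry an SMN2 […]–luciferase reporter in which exon 7 inclusion puts luciferase in frame. Cells were plated 10-12 h before compound addition, then incubated 30-36 h at 37C. ONE-Glo luminescence was read; sodium butyrate at 4.5 mM final served as control.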
FLuc modulator – qHTS profiling assay for firefly luciferase inhibitor/activator using purifed enzyme and Km concentrations of substrates (counterscreen for miR-21 project) | Luciferin 4-monooxygenase (Photinus pyralis), P08659 | purified FLuc, Km substrates, luminescence inhibition | Potency, µM (doses to about 57.5 µM), hits mostly inhibitors | hit rate 6.9% among 360,000 | AID 588342, 2011; also: nearly all actives have a fitted effect of over 55% in size
Target sequence (P08659 whole entry, looked up): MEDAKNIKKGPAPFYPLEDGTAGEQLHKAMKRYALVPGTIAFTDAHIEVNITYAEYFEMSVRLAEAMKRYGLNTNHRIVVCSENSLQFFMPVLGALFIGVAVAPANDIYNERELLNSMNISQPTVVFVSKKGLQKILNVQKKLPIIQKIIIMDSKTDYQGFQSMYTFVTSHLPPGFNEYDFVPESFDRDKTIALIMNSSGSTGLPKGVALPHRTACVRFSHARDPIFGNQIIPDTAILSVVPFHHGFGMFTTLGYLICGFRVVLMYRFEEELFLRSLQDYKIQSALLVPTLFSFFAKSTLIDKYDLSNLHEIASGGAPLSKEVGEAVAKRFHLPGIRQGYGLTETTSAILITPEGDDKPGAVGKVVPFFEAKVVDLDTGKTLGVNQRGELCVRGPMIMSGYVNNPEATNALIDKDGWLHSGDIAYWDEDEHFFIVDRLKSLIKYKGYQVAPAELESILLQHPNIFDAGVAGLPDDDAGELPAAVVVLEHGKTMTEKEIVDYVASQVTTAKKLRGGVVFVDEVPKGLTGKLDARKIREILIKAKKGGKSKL
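Purified P. pyralis luciferase (10nM final) with 10uM D-luciferin and 10uM ATP (Km levels) in 50mM Tris acetate pH 7.5, 10mM Mg acetate, 0.01% Tween-20, 0.05% BSA; qHTS 6-point titration, ~60 µM downward; luminescence read.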
ELG1 genotox – qHTS screen for small molecules that induce genotoxicity in human embryonic kidney (HEK293T) cells expressing luciferase-tagged ELG1; hit rate 1.3% among 330,000; HEK293T ELG1-luciferase reporter, luminescence, 16 h; Potency, µM (highest dose often 46 µM), hits mostly activators; AID 504466, 2011; also: nearly all actives have a fitted effect of over 60% in size
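DMSO vehicle served as control against compound-treated ELG1-luciferase HEK293T cells; exposure lasted 16 hr at 37 °C and 5% CO2, followed by ONE-Glo luminescence detection after 30 min.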
Rab9 promoter act – qHTS Assay for Rab9 Promoter Activators | hit rate 2.8% among 320,000 | Potency, µM (titrated, usually from 9.22 µM), hits mostly activators | AID 485297, 2010 | Huh7 Rab9 promoter-luciferase reporter, luminescence, 24 h; also: nearly all actives have a fitted effect of over 60% in size
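Luminescence read-out: Huh7 cells stably expressing Rab9-luciferase, treated 24 h with compound at 37 °C, then lysed with luciferase reagent for 10 min at ambient before reading.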
KinaseGlo FLuc – Counterscreen for Luciferase (Kinase-Glo TM) Inhibition; hit rate 0.28% among 200,000; Kinase-Glo luciferase, ATP luminescence, 8 min; AID 1379, 2008; Potency, µM (highest dose often 38.3 µM), usual class: inhibitors; also: nearly all actives have a fitted effect of over 60% in size
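Substrate mix (final 50 mM imidazole pH 7.2, 50 mM KCl, 7 mM MgCl2, 10 uM ATP, 0.01% Tween 20, 0.05% BSA) plus pin-tool compound, then Kinase-Glo detection mix; 8 min ambient, luminescence read.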
NPC1 prom act – qHTS Assay for NPC1 Promoter Activators; Huh7 NPC1 promoter luciferase reporter, 24 h; Potency, µM (doses to about 9.22 µM), usual class: activators; hit rate 2.4% among 320,000; AID 485313, 2010; also: nearly all actives have a fitted effect of over 60% in size
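Cells: Huh7 expressing luciferase under the NPC1 promoter, 1500/well. Seeded 2 h, compound added, incubated 24 h at 37 °C. Luciferase reagent, 10 min ambient, then luminescence.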
Large screens that a line does not name were inactive. In the library only some 7.5% were active in any assay of this set; here they are far more common. Calls follow the shape of the dose curve; as a rule, active = well fitted curve in the direction sought with a large enough effect; inconclusive = small, poorly fitted or top-dose-only effect, or another doubt; inactive = no such curve, though single readings can be large; an effect the other way counts as inactive or inconclusive.

C[C@H]1CN([C@@H](C)CO)C(=O)Cc2cc(NS(=O)(=O)c3ccc(Cl)cc3)ccc2O[C@@H]1CN(C)C(=O)Nc1cccc2ccccc12	none (no result: SMN2 splice enh, FLuc modulator, Rab9 promoter act, KinaseGlo FLuc, NPC1 prom act)
C/C(=N\NC(=O)c1cccc(Cl)c1)c1cccc(NC(=O)c2ccco2)c1	FLuc modulator 19µM
NC(=O)c1cc2c3ccccc3ccn2c1-c1ccccc1	FLuc modulator 21.3µM, ELG1 genotox 11.6µM (no result: SMN2 splice enh, KinaseGlo FLuc)
COc1ccc(NC(=O)Nc2ccc(F)cc2F)cc1	SMN2 splice enh 20µM, FLuc modulator 5.4µM, ELG1 genotox inconclusive, Rab9 promoter act 2.8µM, NPC1 prom act 2.2µM
Cc1cc(C(=O)Nc2nnc(C(F)(F)F)s2)cs1	FLuc modulator 12µM, Rab9 promoter act inconclusive, NPC1 prom act inconclusive (no result: SMN2 splice enh, KinaseGlo FLuc)
COc1ccc(/C=N/NC(=O)C(=O)N2CCCCCC2)cc1O	none (no result: SMN2 splice enh, KinaseGlo FLuc)
N/C(=N/OC(=O)c1ccccc1Cl)c1nonc1N	FLuc modulator 8.5µM, ELG1 genotox inconclusive, Rab9 promoter act inconclusive, KinaseGlo FLuc inconclusive
CCc1ccc(-c2nc(CSCC(=O)NC3CC3)c(C)o2)cc1	FLuc modulator 19µM (no result: SMN2 splice enh, KinaseGlo FLuc)
CCCNc1ncnc2nc[nH]c12	none
Cc1ccc2oc(-c3ccc(Cl)c(NC(=O)c4ccc(OC(C)C)cc4)c3)nc2c1	FLuc modulator inconclusive (no result: ELG1 genotox, Rab9 promoter act, KinaseGlo FLuc, NPC1 prom act)
CC(=O)Nc1ccc(N=C(C2=C(O)c3ccccc3C2=O)c2ccccc2)cc1	FLuc modulator inconclusive, Rab9 promoter act inconclusive
Clc1cccc(NCc2cn3cccnc3n2)c1	none
Nc1nc(-c2ccc(NC(=O)c3ccco3)cc2)cs1	FLuc modulator 0.675µM, ELG1 genotox inconclusive, Rab9 promoter act 0.794µM, NPC1 prom act 0.708µM (no result: SMN2 splice enh, KinaseGlo FLuc)
O=C(Nc1cccc(C(F)(F)F)c1)c1cc(-c2ccco2)on1	FLuc modulator inconclusive (no result: SMN2 splice enh, KinaseGlo FLuc)
COc1ccccc1NS(=O)(=O)c1ccc(C(=O)OCC(=O)NCc2ccco2)cc1	none
Cc1csc2nc(-c3cccc(NC(=O)c4ccccc4Cl)c3)cn12	FLuc modulator 12µM (no result: SMN2 splice enh, ELG1 genotox, Rab9 promoter act, KinaseGlo FLuc, NPC1 prom act)
COc1cc(/C=N/NC(=O)c2ccncc2)ccc1OC(=O)c1cc(OC)c(OC)c(OC)c1	none (no result: SMN2 splice enh, KinaseGlo FLuc)
Oc1ccc(Cl)cc1CNCc1ccc(Cl)nc1	none (no result: SMN2 splice enh, KinaseGlo FLuc)
O=C(NCCc1ccccc1)c1ccncc1	FLuc modulator inconclusive, ELG1 genotox inconclusive, Rab9 promoter act 3.5µM
CC(=O)Nc1ccc(-c2csc(NNC(=O)c3ccccc3)n2)cc1	none
c1ccc(CCCNc2ncnc3nc[nH]c23)cc1	none
O=C(C#Cc1ccccc1)Nc1cccc(F)c1	FLuc modulator 4.3µM (no result: SMN2 splice enh, KinaseGlo FLuc)
COc1ccc(-c2onc(C)c2C)cc1S(=O)(=O)N1CCc2ccccc21	none (no result: SMN2 splice enh, ELG1 genotox, Rab9 promoter act, KinaseGlo FLuc, NPC1 prom act)
CCOc1ccccc1NC(=O)CSc1nnc2[nH]c(=O)cc(-c3ccccc3)n12	FLuc modulator 6µM (no result: SMN2 splice enh, ELG1 genotox, Rab9 promoter act, KinaseGlo FLuc, NPC1 prom act)
COc1ccc(/C=C/C(=O)NC(=S)NNC(=O)c2ccco2)cc1	none
O=C(CCCc1ccccn1)c1ccccc1	SMN2 splice enh 2.82µM (no result: FLuc modulator, ELG1 genotox, Rab9 promoter act, NPC1 prom act)
Brc1cc(Br)c2nc(-c3cccs3)ccc2c1	SMN2 splice enh 11.2µM, FLuc modulator 9.53µM, ELG1 genotox 11.2µM, Rab9 promoter act inconclusive
CSc1nc2ccc(NC(=O)C3=NN(c4ccccc4)C(=O)CC3)cc2s1	SMN2 splice enh inconclusive, FLuc modulator 19µM
N#CCCN/N=C(/Cc1nc2ccccc2[nH]1)c1ccc(Cl)cc1	SMN2 splice enh 14µM, FLuc modulator 27µM, ELG1 genotox inconclusive, Rab9 promoter act inconclusive

Screening data deposited in PubChem BioAssay by National Center for Advancing Translational Sciences (NCATS).
